Reference: the supplement of paper PMC12669032

How the values were obtained:
Assay in all cases: growth AUC relative to DMSO control (median of replicates) (fraction); higher = more growth (less inhibition), active = hit call of the paper
Conditions in all cases: 20 µM; 24 h;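 active = AUC reduced over 20% with Padj below 0.05 in at least 2 of 3 replicates; inactive = otherwise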
[1] = system: Akkermansia muciniphila
Procedure, shortened: (§1)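 For each compound at 20 µM (1% DMSO), gut bacterial monocultures seeded at OD600 0.05 grew anaerobically in mGAM at 37 °C in round-bottom 96-well plates. Hourly OD600 readings over 24 h gave growth curves whose minimum OD was set to 0. Area under these curves was normalised to the plate median of solvent-only wells, or to row and column medians on the industrial chemical plate. Values are medians of three biological replicates grown on separate days.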

[2] = system: Bacteroides caccae
Procedure, shortened: as §1

[3] = system: Bacteroides clarus
Procedure, shortened: as §1

[4] = system: Bacteroides dorei
Procedure, shortened: as §1

[5] = system: Bacteroides stercoris
Procedure, shortened: as §1

[6] = system: Bacteroides thetaiotaomicron
Procedure, shortened: as §1

[7] = system: Bacteroides uniformis
Procedure, shortened: as §1

[8] = system: Bifidobacterium longum subsp. longum
Procedure, shortened: as §1

[9] = system: Clostridium difficile
Procedure, shortened: as §1

[10] = system: Collinsella aerofaciens
Procedure, shortened: as §1

Measured: growth AUC

Nc1cccc(Cl)c1Cl
inactive: [1] 0.928 | [2] 1.04 | [3] 1 | [4] 0.999 | [5] 1.18 | [6] 0.999 | [7] 1.02 | [8] 0.921 | [9] 0.999 | [10] 1.06

CNc1cnn(-c2cccc(C(F)(F)F)c2)c(=O)c1Cl
inactive: [1] 0.94 | [2] 0.979 | [3] 1.02 | [4] 1.01 | [5] 0.914 | [6] 0.994 | [7] 0.991 | [8] 0.989 | [9] 0.937 | [10] 1.03

Nc1cc(Cl)cc(Cl)c1
inactive: [1] 1.1 | [2] 0.895 | [3] 1.04 | [4] 1.03 | [5] 1.33 | [6] 1.01 | [7] 1.04 | [8] 1.08 | [9] 1 | [10] 0.984

CCS(=O)(=O)Cc1ccccc1OC(=O)NC
inactive: [1] 1.05 | [2] 0.949 | [3] 1 | [4] 0.994 | [5] 1.1 | [6] 0.971 | [7] 0.995 | [8] 1.01 | [9] 0.977 | [10] 1.05

CCC(C)c1ccccc1OC(=O)NC (stereo not given)
inactive: [1] 0.869 | [2] 1.03 | [3] 0.975 | [4] 1.01 | [5] 0.961 | [6] 0.981 | [7] 0.978 | [8] 0.976 | [9] 1 | [10] 0.986

C[C@@H](Oc1ccc(Cl)cc1Cl)C(=O)O
inactive: [1] 1.14 | [2] 0.98 | [3] 1 | [4] 0.925 | [5] 1.26 | [6] 1 | [7] 0.965 | [8] 0.982 | [9] 0.949 | [10] 0.977

CCOC(=O)C(C)OC(=O)c1cc(Oc2ccc(C(F)(F)F)cc2Cl)ccc1[N+](=O)[O-] (stereo not given)
inactive: [1] 0.88 | [2] 0.95 | [3] 0.931 | [4] 0.985 | [5] 0.992 | [6] 0.987 | [7] 0.966 | [8] 0.947 | [9] 0.978 | [10] 0.857

C=C(C)CN(CC)c1c([N+](=O)[O-])cc(C(F)(F)F)cc1[N+](=O)[O-]
inactive: [1] 0.843 | [2] 1.02 | [3] 0.965 | [4] 1.02 | [5] 0.926 | [6] 0.998 | [7] 0.968 | [8] 0.933 | [9] 1.04 | [10] 1

COC(=O)c1sccc1S(=O)(=O)NC(=O)Nc1nc(C)nc(OC)n1
inactive: [1] 1.13 | [2] 0.932 | [3] 0.994 | [4] 0.875 | [5] 0.961 | [6] 0.924 | [7] 1.03 | [8] 1.09 | [9] 0.944 | [10] 0.898

OC[C@@H](O)[C@H]1O[C@@H]2O[C@H](C(Cl)(Cl)Cl)O[C@@H]2[C@H]1O (mixture of isomers)
inactive: [1] 0.979 | [2] 1.02 | [3] 0.978 | [4] 1.04 | [5] 0.952 | [6] 1.01 | [7] 1.04 | [8] 0.969 | [9] 1.03 | [10] 0.975

[CH3][Hg][Cl]
active: [6] 0.679 | [7] 0.77
inactive: [1] 0.749 | [2] 0.912 | [3] 0.837 | [4] 0.96 | [5] 0.903 | [8] 0.868 | [9] 0.902 | [10] 1.01

O=C1C=C(N(Cc2ccc(Cl)nc2)CC(F)F)CO1
inactive: [1] 0.98 | [2] 0.991 | [3] 0.991 | [4] 0.977 | [5] 1.25 | [6] 1.01 | [7] 0.997 | [8] 1.01 | [9] 0.978 | [10] 0.994

COc1ccc(-c2ccccc2)cc1NNC(=O)OC(C)C
inactive: [1] 0.865 | [2] 0.921 | [3] 0.974 | [4] 0.991 | [5] 1.08 | [6] 0.958 | [7] 0.942 | [8] 0.982 | [9] 0.993 | [10] 1.05

CCCCC(CC)COC(=O)c1ccccc1C(=O)OCC(CC)CCCC (stereo not given)
inactive: [1] 1.03 | [2] 0.989 | [3] 0.993 | [4] 0.963 | [5] 0.898 | [6] 0.993 | [7] 1.03 | [8] 0.984 | [9] 0.977 | [10] 0.888

O=C(O)CCl
inactive: [1] 0.94 | [2] 0.966 | [3] 0.991 | [4] 0.982 | [5] 1.07 | [6] 1 | [7] 0.947 | [8] 0.938 | [9] 0.995 | [10] 0.976

O=C(Nc1ccc(F)cc1F)c1cccnc1Oc1cccc(C(F)(F)F)c1
inactive: [1] 0.947 | [2] 0.929 | [3] 0.965 | [4] 0.882 | [5] 0.924 | [6] 0.966 | [7] 1.01 | [8] 1 | [9] 0.977 | [10] 0.946

CC[C@H]1CCCC(O[C@H]2CC[C@H](N(C)C)[C@@H](C)O2)[C@@H](C)C(=O)C2=C[C@@H]3[C@@H](C=C(C)[C@@H]4C[C@@H](O[C@@H]5O[C@@H](C)[C@H](OC)[C@@H](OC)[C@H]5OC)C[C@@H]34)[C@@H]2CC(=O)O1.CC[C@H]1CCCC(O[C@H]2CC[C@H](N(C)C)[C@@H](C)O2)[C@@H](C)C(=O)C2=C[C@@H]3[C@@H](C=C[C@@H]4C[C@@H](O[C@@H]5O[C@@H](C)[C@H](OC)[C@@H](OC)[C@H]5OC)C[C@@H]34)[C@@H]2CC(=O)O1 (stereo not given in full)
inactive: [1] 0.986 | [2] 1.01 | [3] 0.979 | [4] 1.04 | [5] 0.888 | [6] 1 | [7] 0.987 | [8] 0.889 | [9] 1.03 | [10] 0.958

CCOP(=S)(OCC)Oc1ccc(S(C)=O)cc1 (stereo not given)
inactive: [1] 0.951 | [2] 0.974 | [3] 0.967 | [4] 0.985 | [5] 0.951 | [6] 0.968 | [7] 0.993 | [8] 0.97 | [9] 0.994 | [10] 1.05

Oc1ccc(C(c2ccc(O)cc2)(C(F)(F)F)C(F)(F)F)cc1
active: [2] 0.63 | [3] 0.464 | [4] 0.154 | [5] 0.0109 | [6] 0.679 | [7] 0.686
inactive: [1] 1.03 | [8] 0.924 | [9] 0.966 | [10] 0.894

Cc1ccc(-c2c(Cl)nc(C#N)n2S(=O)(=O)N(C)C)cc1
active: [7] 0.639
inactive: [1] 0.913 | [2] 0.844 | [3] 0.817 | [4] 0.904 | [5] 0.931 | [6] 0.906 | [8] 1.03 | [9] 0.96 | [10] 1.02

CCOP(=O)(NC(C)C)Oc1ccc(S(C)=O)c(C)c1 (stereo not given)
inactive: [1] 1.01 | [2] 0.999 | [3] 1.04 | [4] 1.04 | [5] 1.02 | [6] 0.997 | [7] 1.02 | [8] 1.06 | [9] 1.08 | [10] 1

CC1(C)C(C(=O)OC(C#N)c2cccc(Oc3ccccc3)c2)C1(C)C (stereo not given)
inactive: [1] 0.879 | [2] 0.995 | [3] 0.991 | [4] 0.996 | [5] 0.946 | [6] 0.986 | [7] 1.01 | [8] 0.951 | [9] 1.01 | [10] 0.995

N#Cc1nn(-c2c(Cl)cc(C(F)(F)F)cc2Cl)c(N)c1C(F)(F)F
inactive: [1] 1.08 | [2] 0.898 | [4] 0.773 | [5] 0.626 | [6] 1.01 | [7] 0.97 | [8] 0.858 | [10] 0.967
active: [3] 0.741 | [9] 0.609

c1nc[n]([Sn]([CH]2CCCCC2)([CH]2CCCCC2)[CH]2CCCCC2)n1
inactive: [1] 1.02 | [2] 0.997 | [3] 0.86 | [4] 0.939 | [5] 0.935 | [6] 0.955 | [7] 0.901 | [8] 0.506 | [9] 0.951 | [10] 0.814

CC(C)(C)C(=O)C(Oc1ccc(Cl)cc1)n1cncn1 (stereo not given)
inactive: [1] 1.04 | [2] 0.993 | [3] 1 | [4] 1.01 | [5] 1.1 | [6] 0.999 | [7] 0.978 | [8] 1.02 | [9] 1.03 | [10] 1.01

ClCC(Br)CBr (stereo not given)
inactive: [1] 0.997 | [2] 1.04 | [3] 0.981 | [4] 0.974 | [5] 0.996 | [6] 1 | [7] 0.957 | [8] 1 | [9] 1 | [10] 0.992

CCOP(=S)(OCC)Oc1cc(Cl)c(SC)cc1Cl
inactive: [1] 1.01 | [2] 0.997 | [3] 0.979 | [4] 0.999 | [5] 1.11 | [6] 0.992 | [7] 0.989 | [8] 0.981 | [9] 1.05 | [10] 1.01
